Laboratory results reported in PubChem BioAssay.
Records with an inconclusive call do not appear. Active and inactive are the calls of the source.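 Rule for the calls, unless noted: active = differentiation response of at least 50%, scaled between solvent and reference control, from cells with both markers; inactive = the rest.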

Key:
[1] = rapamycin-like changes in RPL19A-GFP expression – cell-based, S. cerevisiae, multiplex flow cytometry, primary screen (AID 1862; in the data active = percent of DMSO control GFP below about 86%;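 note: lower values mimic rapamycin by blocking the RPL19A rise seen in DMSO cells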); conditions: S. cerevisiae RPL19A-GFP strain, flow cytometry fluorescence, 3 h; at 10 µM; stronger effect = lower value
[2] = TOR pathway GLN3 branch reporter MEP2-GFP changes – S. cerevisiae, multiplex flow cytometry, primary screen (AID 1867;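 active = GFP response, as percent of the DMSO control, above the screen-wide mean plus 3 SD, about 139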;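 note: median GFP channel fluorescence of barcode-gated MEP2-GFP cells measured by flow cytometry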); conditions: S. cerevisiae MEP2-GFP strain, 3 h, at 10 µM, stronger effect = higher value, 100% means same as DMSO wells
[3] = TOR pathway RTG branch CIT2 reporter changes – S. cerevisiae, GFP fusion, multiplex flow cytometry, primary screen (AID 1870;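 active = percent response above a set limit, the screen-wide mean plus 3 SD, cut at about 130% in these data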;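 note: barcoded CIT2-GFP strain pooled with four other GFP strains with rapamycin as positive control; median GFP fluorescence per well over plate mean of DMSO wells so 100% = DMSO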); conditions: S. cerevisiae CIT2-GFP expression, 3 h, at 10 µM, stronger effect = higher value
[4] = TOR pathway LAP4-GFP level changes – S. cerevisiae, multiplex flow cytometry, primary screen (AID 1873;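 active = GFP signal, as percent of the solvent control, above the screen mean plus 3 SD, about 149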); conditions: S. cerevisiae LAP4-GFP expression, 3 h, at 10 µM, stronger effect = higher value
[5] = yeast AGP1-GFP level changes, GLN3 branch – cell-based, multiplex flow cytometry, S. cerevisiae, primary screen (AID 1887;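 active = GFP signal above the screen-wide mean plus 3 SD, that is over about 124.5% of the solvent control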;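 note: AGP1-GFP fusion strain of S. cerevisiae within a five-strain barcoded multiplex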); conditions: 3 h, at 10 µM, stronger effect = higher value
[6] = reduced mouse 2C T cell binding to pMHC/ICAM-1 vesicles – MLPCN validation set, flow cytometry, LFA-1/ICAM-1 modulator project, pilot screen (AID 2523;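 active = response below a set limit, under 55% cells CD8-positive and vesicle-bound, and CD8 cells' 90th-percentile brightness under 279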;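 for vesicle binding response: mean PE anti-B7-1 fluorescence of CD8+ cells relative to row control; 100% = QL9-loaded vesicles with DMSO vehicle in the same plate row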); conditions: 2C mouse CD8+ T cells, at 7 µM, stronger effect = lower value; double positive events: measured here: CD8+/vesicle+ event percentage
[7] = molecular target: Integrin beta-1 (Homo sapiens) + Integrin alpha-4 (Homo sapiens) (UniProt P13612+P05556); assay: alpha4beta1 integrin LIBS antibody binding reduction – U937 cells, HUTS-21 mAb, flow cytometry, validation set, VLA-4 allosteric modulator project, pilot screen (AID 2674;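 active = inhibition above 50%, about 3 SD of the validation set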;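 note: antibody binding induced by the VLA-4 ligand LDV present at three times its Kd; 0% = LDV ligand with antibody and no compound and 100% = antibody without LDV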); conditions: HUTS-21 LIBS mAb binding, at 6.7 µM, stronger effect = higher value, binding induced by LDV ligand
[8] = molecular target: Beta-adrenergic receptor kinase 1 (Homo sapiens) (UniProt P25098); assay: GRK2 binders displacing RNA aptamer, biochemical, validation, human GRK2, bead flow cytometry (AID 488806;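 active = aptamer binding inhibition above 30%, about 3 SD of noise from non-fluorescent compounds; inactive = inhibition at or below 30%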); conditions: bead-bound GRK2, FAM-aptamer displacement, at 10 µM, stronger effect = higher value
[9] = molecular target: Beta-2 adrenergic receptor (Homo sapiens) (UniProt P07550); assay: agonist-induced loss of surface beta2AR – cell-based, FAP fluorogen, flow cytometry, validation set, pilot screen (AID 504459;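 active = percent response above 42, roughly 3 SD of non-fluorescent test compounds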;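 note: agonist-driven loss of surface beta2AR via internalization measured by FAP dye flow cytometry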); conditions: Am2.2-beta2AR cells, at 10 µM, stronger effect = higher value
[10] = molecular target: AP-2 complex subunit beta (Homo sapiens) (UniProt P63010); assay: beta-arrestin/AP2 interaction blockers – biochemical, validation set, GST-AP2 beads, flow cytometry, pilot screen (AID 504541;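 active = inhibition above 54%, about 3 SD of non-fluorescent compounds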;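 note: AP2 carries R879A mutation and is captured from E. coli lysate; bead-bound FITC arrestin peptide fluorescence measuring arrestin peptide binding to AP2; 0% = DMSO wells and 100% = excess unlabeled arrestin peptide control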); conditions: FITC arrestin peptide, at 10 µM, stronger effect = higher value, AP2 beta2 appendage fragment, R879A mutant
[11] = cytosolic pH regulators acting via V-ATPase – S. cerevisiae, pHLuorin, HTS validation (AID 504600; in the data active = response above about 15%;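 note: plate controls were DMSO for no effect and reference compound for full effect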); conditions: V-ATPase proton transport, at 10 µM, stronger effect = higher value
[12] = tested on: anti-desmoglein-3 scFv antibody binding to human DSG3; assay: blockers of pathogenic pemphigus antibody–desmoglein-3 binding – biochemical, validation compound set, bead-based, flow cytometry, pilot screen (AID 588368;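 active = binding below the plate cutoff, the plate median minus 3 SD, with a reading above zero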;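 note: signal is the median channel fluorescence of bead-bound GFP antibody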); conditions: Protein G beads, DSG3-Fc, scFv-GFP binding, at 10 µM, stronger effect = lower value
[13] = Nile Red efflux blockade in pump-expressing yeast – validation compound set, multiplex, phenotypic, pilot screen (AID 588506;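 active = efflux inhibition above 0.42, the validation set average plus 4 SD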;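 note: Nile Red retained in cells so higher fluorescence means more efflux inhibition; 0 = negative control wells and 1 = enniatin B 25 µM full block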); conditions: S. cerevisiae pump-expressing triplex, Nile Red efflux flow cytometry; at 10 µM; stronger effect = higher value; the pumps come from Candida albicans
[14] = molecular target: ATP-binding cassette sub-family B member 6 (Homo sapiens) (UniProt Q9NP58); assay: blockers of ABCB6-driven porphyrin uptake – K562-ABCB6 cells, flow cytometry, validation set, pilot screen (AID 588550;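 active = inhibition above the screen-wide mean plus 3 SD, about 51%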;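 note: 0% = DMSO wells and 100% = benzethonium chloride 70 µM positive control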); conditions: K562-ABCB6 porphyrin accumulation, 1 h, at 10 µM, stronger effect = higher value
[15] = AML differentiation inducers, ER-HoxA9 marrow cells – cell-based, GFP/MAC1 double positive, flow cytometry, validation set, primary screen (AID 588685); conditions: stronger effect = higher value, normalized: vehicle 0, fulvestrant 100;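 note: compound exposure lasts four days before antibody staining and flow analysis; 0% = DMSO wells and 100% = 5 µM fulvestrant positive control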
[16] = calorie-restriction mimetic ROS inhibitors, yeast – validation compound set, pilot screen (AID 2706;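 active = superoxide response below 65% of plate, a cut near 3 SD across the whole screen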;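 note: yeast exposed to compound for one week at 30 degrees C before staining; 100% = mean of all compound wells on the same plate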); conditions: S. cerevisiae aging, superoxide DHE fluorescence; at 10 µM, stronger effect = lower value

Chain of Beta-adrenergic receptor kinase 1 (Homo sapiens) (P25098 whole entry, looked up): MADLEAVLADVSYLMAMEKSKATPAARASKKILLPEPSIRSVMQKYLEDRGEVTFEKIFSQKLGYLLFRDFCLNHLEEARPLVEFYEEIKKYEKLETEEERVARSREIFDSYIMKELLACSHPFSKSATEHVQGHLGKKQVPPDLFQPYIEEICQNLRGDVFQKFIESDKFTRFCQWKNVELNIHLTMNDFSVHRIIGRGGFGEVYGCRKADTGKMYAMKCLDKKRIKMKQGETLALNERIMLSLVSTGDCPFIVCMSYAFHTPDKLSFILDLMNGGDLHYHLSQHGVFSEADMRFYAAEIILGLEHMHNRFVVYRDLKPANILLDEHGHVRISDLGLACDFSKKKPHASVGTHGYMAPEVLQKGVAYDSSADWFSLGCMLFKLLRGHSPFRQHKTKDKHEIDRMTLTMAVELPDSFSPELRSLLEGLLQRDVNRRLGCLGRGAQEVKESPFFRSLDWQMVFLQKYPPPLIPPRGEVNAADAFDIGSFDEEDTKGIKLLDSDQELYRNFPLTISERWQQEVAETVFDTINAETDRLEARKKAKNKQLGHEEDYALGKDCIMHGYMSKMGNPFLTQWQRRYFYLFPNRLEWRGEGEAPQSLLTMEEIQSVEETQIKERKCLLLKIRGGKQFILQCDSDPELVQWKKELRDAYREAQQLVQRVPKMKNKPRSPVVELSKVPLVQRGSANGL
Chain of ATP-binding cassette sub-family B member 6 (Homo sapiens) (Q9NP58 whole entry, looked up): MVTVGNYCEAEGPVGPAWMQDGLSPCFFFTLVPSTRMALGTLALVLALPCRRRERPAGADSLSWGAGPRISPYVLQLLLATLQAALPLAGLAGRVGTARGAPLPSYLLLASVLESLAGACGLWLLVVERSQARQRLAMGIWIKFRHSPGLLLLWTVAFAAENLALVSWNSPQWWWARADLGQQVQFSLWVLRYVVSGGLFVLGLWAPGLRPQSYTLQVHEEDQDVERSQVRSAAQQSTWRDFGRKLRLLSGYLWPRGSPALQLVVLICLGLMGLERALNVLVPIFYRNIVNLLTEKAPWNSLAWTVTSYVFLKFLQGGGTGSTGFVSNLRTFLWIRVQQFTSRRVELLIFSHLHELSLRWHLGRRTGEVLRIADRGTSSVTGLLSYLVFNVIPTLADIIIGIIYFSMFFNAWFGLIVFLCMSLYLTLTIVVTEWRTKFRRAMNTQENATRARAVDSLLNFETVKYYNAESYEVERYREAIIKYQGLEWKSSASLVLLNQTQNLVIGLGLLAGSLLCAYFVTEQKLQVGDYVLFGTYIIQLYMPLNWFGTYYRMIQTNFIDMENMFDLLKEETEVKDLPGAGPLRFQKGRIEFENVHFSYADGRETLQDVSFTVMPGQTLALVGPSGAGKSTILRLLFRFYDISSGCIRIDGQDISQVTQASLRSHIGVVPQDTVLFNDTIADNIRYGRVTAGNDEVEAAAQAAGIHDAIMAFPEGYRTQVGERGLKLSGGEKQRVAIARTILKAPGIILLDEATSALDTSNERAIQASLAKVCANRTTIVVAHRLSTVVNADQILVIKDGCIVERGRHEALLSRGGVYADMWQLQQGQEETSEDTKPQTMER
Chain of AP-2 complex subunit beta (Homo sapiens) (P63010 whole entry, looked up, the tested form may be a part, one chain of several): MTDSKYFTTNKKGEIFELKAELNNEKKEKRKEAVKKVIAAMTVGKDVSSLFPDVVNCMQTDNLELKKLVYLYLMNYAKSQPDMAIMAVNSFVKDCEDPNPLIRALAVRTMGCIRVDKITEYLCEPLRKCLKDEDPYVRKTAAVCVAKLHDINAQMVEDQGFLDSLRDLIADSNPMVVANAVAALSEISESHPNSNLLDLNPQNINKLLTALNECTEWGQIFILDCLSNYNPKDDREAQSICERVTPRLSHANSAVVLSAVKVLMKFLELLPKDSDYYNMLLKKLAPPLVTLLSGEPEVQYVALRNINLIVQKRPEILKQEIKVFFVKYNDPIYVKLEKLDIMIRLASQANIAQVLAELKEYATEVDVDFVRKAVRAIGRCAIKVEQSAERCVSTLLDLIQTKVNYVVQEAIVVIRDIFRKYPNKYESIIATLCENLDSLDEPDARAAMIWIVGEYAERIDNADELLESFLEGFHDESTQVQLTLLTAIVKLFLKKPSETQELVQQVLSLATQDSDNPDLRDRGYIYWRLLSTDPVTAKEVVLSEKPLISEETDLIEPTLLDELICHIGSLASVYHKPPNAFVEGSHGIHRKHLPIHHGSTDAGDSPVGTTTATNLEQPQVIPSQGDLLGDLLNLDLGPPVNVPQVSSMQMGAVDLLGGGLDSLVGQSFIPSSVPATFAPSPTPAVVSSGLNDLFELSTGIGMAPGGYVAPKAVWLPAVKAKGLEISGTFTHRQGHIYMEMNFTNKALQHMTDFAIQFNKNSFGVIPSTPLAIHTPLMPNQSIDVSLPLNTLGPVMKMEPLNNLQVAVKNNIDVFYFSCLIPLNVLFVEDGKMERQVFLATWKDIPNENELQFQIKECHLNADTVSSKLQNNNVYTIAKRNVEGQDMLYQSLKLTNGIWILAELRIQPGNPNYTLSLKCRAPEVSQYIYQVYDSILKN
Chain of Integrin beta-1 (Homo sapiens) + Integrin alpha-4 (Homo sapiens) (P05556 whole entry, looked up): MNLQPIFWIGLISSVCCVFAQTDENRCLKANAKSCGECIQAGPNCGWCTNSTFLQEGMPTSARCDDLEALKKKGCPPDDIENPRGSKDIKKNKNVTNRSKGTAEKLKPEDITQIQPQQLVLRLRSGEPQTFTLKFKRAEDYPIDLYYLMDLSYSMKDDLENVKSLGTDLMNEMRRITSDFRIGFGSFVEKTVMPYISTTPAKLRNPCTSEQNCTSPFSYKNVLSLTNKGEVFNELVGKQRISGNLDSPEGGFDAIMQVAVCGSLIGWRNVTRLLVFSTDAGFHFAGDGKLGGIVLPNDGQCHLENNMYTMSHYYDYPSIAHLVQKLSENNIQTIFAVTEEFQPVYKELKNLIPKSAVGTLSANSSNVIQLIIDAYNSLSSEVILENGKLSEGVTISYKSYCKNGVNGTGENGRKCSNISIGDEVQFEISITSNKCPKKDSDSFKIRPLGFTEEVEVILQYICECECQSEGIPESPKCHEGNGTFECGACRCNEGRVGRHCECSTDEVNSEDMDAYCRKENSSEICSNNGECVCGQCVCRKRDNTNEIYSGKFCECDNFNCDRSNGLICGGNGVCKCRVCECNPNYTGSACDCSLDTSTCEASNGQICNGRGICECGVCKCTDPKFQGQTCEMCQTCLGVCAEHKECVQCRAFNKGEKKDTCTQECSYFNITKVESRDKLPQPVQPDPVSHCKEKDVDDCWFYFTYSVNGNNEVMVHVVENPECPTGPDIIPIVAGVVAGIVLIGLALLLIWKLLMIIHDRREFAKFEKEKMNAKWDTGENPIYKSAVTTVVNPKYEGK
Chain of Integrin beta-1 (Homo sapiens) + Integrin alpha-4 (Homo sapiens) (P13612 whole entry, looked up): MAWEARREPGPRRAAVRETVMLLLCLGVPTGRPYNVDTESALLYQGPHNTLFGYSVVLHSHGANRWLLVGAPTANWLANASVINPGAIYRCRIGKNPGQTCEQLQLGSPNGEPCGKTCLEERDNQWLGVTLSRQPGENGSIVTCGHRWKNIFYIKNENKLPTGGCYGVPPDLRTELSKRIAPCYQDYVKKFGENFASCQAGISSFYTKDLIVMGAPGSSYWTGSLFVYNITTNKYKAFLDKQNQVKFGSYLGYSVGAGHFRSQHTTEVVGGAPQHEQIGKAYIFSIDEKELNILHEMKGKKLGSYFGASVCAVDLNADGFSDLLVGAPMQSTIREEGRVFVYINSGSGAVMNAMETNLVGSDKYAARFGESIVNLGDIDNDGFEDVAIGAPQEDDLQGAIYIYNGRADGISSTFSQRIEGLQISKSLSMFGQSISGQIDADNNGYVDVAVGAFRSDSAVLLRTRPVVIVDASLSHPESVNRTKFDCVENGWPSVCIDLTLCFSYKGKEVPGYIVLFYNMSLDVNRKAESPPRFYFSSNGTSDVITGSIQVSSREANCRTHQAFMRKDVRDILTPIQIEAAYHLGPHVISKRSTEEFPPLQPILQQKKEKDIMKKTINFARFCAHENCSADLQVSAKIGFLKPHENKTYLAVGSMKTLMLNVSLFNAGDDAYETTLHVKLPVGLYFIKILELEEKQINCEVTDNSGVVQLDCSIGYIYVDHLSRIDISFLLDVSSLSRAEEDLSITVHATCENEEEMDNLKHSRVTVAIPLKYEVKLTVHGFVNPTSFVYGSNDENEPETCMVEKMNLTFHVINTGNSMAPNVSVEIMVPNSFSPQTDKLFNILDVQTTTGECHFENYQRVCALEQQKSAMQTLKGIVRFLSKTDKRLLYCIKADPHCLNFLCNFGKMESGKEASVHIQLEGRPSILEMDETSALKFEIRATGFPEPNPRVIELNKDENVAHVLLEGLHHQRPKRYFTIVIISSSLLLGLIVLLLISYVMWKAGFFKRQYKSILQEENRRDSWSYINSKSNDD
Chain of Beta-2 adrenergic receptor (Homo sapiens) (P07550 whole entry, looked up): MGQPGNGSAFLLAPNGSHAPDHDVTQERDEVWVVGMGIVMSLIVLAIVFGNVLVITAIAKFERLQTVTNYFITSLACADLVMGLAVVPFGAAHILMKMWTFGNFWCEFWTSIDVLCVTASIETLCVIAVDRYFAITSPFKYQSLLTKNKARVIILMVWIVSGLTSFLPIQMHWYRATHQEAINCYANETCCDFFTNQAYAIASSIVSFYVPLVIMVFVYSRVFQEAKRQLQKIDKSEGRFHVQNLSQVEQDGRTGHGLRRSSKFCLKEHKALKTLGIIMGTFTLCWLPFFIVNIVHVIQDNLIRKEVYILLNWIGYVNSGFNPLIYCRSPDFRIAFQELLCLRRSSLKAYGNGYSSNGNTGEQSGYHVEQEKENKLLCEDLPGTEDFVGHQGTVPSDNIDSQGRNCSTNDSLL

CCOC(=O)Cc1c(C)nc(N)[nH]c1=O
inactive: percent of DMSO control GFP [1] 101% | GFP response vs DMSO [2] 95.1% | percent response of DMSO control [3] 102% | GFP response vs DMSO [4] 91.4% | GFP response, % of DMSO [5] 94.3% | vesicle binding response [6] 276% | inhibition [7] -1.49% | aptamer binding inhibition [8] 3% | response [9] -4.96% | inhibition [10] -8.2% | response [11] -0.76% | binding (% of control) [12] 107% | inhibition [14] 15% | differentiation response [15] 22.7%
64.8%: double positive events [6]
active: efflux inhibition (fraction of control) [13] 0.52

NS(=O)(=O)c1cc2c(cc1Cl)NC(CSCc1ccccc1)=NS2(=O)=O
inactive: percent of DMSO control GFP [1] 97% | GFP response vs DMSO [2] 119% | percent response of DMSO control [3] 118% | GFP response vs DMSO [4] 84.2% | inhibition [7] -6.15% | superoxide response (% of plate) [16] 95.7% | aptamer binding inhibition [8] 2% | response [9] 5.55% | inhibition [10] -7.6% | response [11] 0.08% | binding (% of control) [12] 103% | efflux inhibition (fraction of control) [13] -0.24 | inhibition [14] 3% | differentiation response [15] 13.9%
active: vesicle binding response [6] 27.2%
40.1%: double positive events [6]

O=C(OCC1OC2OC3(CCCCC3)OC2C2OC3(CCCCC3)OC12)c1ccccc1 (centres undefined)
60.9%: double positive events [6]
inactive: percent of DMSO control GFP [1] 90.9% | GFP response vs DMSO [2] 104% | percent response of DMSO control [3] 116% | GFP response vs DMSO [4] 76.5% | vesicle binding response [6] 154% | inhibition [7] 5.49% | superoxide response (% of plate) [16] 102% | aptamer binding inhibition [8] 5% | response [9] 11.7% | inhibition [10] 5.67% | response [11] 1.42% | binding (% of control) [12] 128% | efflux inhibition (fraction of control) [13] 0.09 | inhibition [14] 5% | differentiation response [15] -0.82%

COc1ccc(-c2onc(C)c2-c2ccc(C(=O)OC(C)C)o2)c(O)c1
71.4%: double positive events [6]
inactive: percent of DMSO control GFP [1] 102% | GFP response vs DMSO [2] 109% | percent response of DMSO control [3] 93.4% | GFP response vs DMSO [4] 102% | GFP response, % of DMSO [5] 90.1% | inhibition [7] 2.93% | superoxide response (% of plate) [16] 95.6% | aptamer binding inhibition [8] -3% | inhibition [10] -6.7% | response [11] -0.7% | binding (% of control) [12] 105% | efflux inhibition (fraction of control) [13] -0.02 | inhibition [14] 5% | differentiation response [15] 13%
active: response [9] 58.6%

O=C1NCC2=C1C(c1ccccc1)Nc1ccccc1N2 (centres undefined)
65.6%: double positive events [6]
inactive: percent of DMSO control GFP [1] 94.6% | GFP response vs DMSO [2] 112% | percent response of DMSO control [3] 102% | GFP response vs DMSO [4] 75.9% | vesicle binding response [6] 205% | inhibition [7] 9.37% | superoxide response (% of plate) [16] 100% | aptamer binding inhibition [8] 1% | response [9] -9.09% | inhibition [10] 1.06% | response [11] -0.53% | binding (% of control) [12] 102% | efflux inhibition (fraction of control) [13] 0.16 | inhibition [14] 7% | differentiation response [15] -4.09%

CCOC(=O)c1c(C)oc2cc(Br)c(OC(C)C(=O)OCC)cc12 (centres undefined)
inactive: percent of DMSO control GFP [1] 95% | GFP response vs DMSO [2] 119% | percent response of DMSO control [3] 102% | GFP response vs DMSO [4] 84.7% | vesicle binding response [6] 238% | inhibition [7] 2.58% | superoxide response (% of plate) [16] 93% | aptamer binding inhibition [8] 7% | response [9] 4% | inhibition [10] 1.62% | response [11] -3.94% | binding (% of control) [12] 101% | efflux inhibition (fraction of control) [13] -0.31 | inhibition [14] 12% | differentiation response [15] -1.64%
60.7%: double positive events [6]

Clc1ccc(Cn2c(CN3CCCC3)nc3ccccc32)cc1
56.4%: double positive events [6]
inactive: percent of DMSO control GFP [1] 100% | GFP response vs DMSO [2] 104% | percent response of DMSO control [3] 107% | GFP response vs DMSO [4] 100% | GFP response, % of DMSO [5] 102% | vesicle binding response [6] 98% | superoxide response (% of plate) [16] 105% | aptamer binding inhibition [8] -1% | inhibition [10] 1.97% | response [11] -2.91% | binding (% of control) [12] 102% | efflux inhibition (fraction of control) [13] -0.43 | inhibition [14] 4% | differentiation response [15] -22.8%

CN(C)CCOc1ccc(Cl)cc1C(C)(C)C
inactive: percent of DMSO control GFP [1] 103% | GFP response vs DMSO [2] 98.5% | percent response of DMSO control [3] 105% | GFP response vs DMSO [4] 122% | GFP response, % of DMSO [5] 109% | inhibition [7] 7.76% | superoxide response (% of plate) [16] 105% | aptamer binding inhibition [8] -1% | response [9] -20.4% | inhibition [10] -1.49% | response [11] -1.18% | binding (% of control) [12] 99.5% | efflux inhibition (fraction of control) [13] 0.05 | inhibition [14] 5% | differentiation response [15] -16.8%
40.5%: double positive events [6]

Cn1c(=O)[nH]c(=O)c2c1ncn2CCN1CCOCC1
63.6%: double positive events [6]
active: differentiation response [15] 62.8%
inactive: percent of DMSO control GFP [1] 103% | GFP response vs DMSO [2] 98.3% | percent response of DMSO control [3] 96.6% | GFP response vs DMSO [4] 82.2% | GFP response, % of DMSO [5] 97.3% | vesicle binding response [6] 288% | inhibition [7] -3.57% | aptamer binding inhibition [8] -4% | response [9] -4.41% | inhibition [10] -3.3% | response [11] 0.49% | binding (% of control) [12] 102% | efflux inhibition (fraction of control) [13] 0.08 | inhibition [14] 16%

COc1cccc(N2CC(O)=C(c3nc4ccccc4c(=O)[nH]3)C2=N)c1
58.4%: double positive events [6]
inactive: percent of DMSO control GFP [1] 97.9% | GFP response vs DMSO [2] 130% | percent response of DMSO control [3] 116% | GFP response vs DMSO [4] 75.9% | vesicle binding response [6] 140% | inhibition [7] 11.3% | superoxide response (% of plate) [16] 106% | aptamer binding inhibition [8] 5% | response [9] 20.8% | inhibition [10] 2.43% | response [11] 8.28% | binding (% of control) [12] 103% | efflux inhibition (fraction of control) [13] -0.2 | inhibition [14] 14% | differentiation response [15] 2.46%
